PubChem BioAssay AID1851 (National Center for Advancing Translational Sciences (NCATS), 2009)
About 5,800 (36%) of roughly 16,000 compounds were called active. Roughly 23% stayed inconclusive and do not appear here. Some of the results follow. Values without a mark were called inactive. Calls come from the whole dose curve; as a rule, active = well fitted curve in the direction sought with a large enough effect; inconclusive = small, poorly fitted or top-dose-only effect, or effect the other way; inactive = no such curve, though single readings can be large or run the other way.

The compounds below were run against Cytochrome P450 2C19 (Homo sapiens) (UniProt P33261) (assay: Cytochrome panel assay with activity outcomes). Details: recombinant CYP, pro-luciferin dealkylation, luminescence, p450-cyp2c19; series mostly up to 57.1 µM.
% is set by controls: 0 for no effect and ±100 for the full control effect.

Cytochrome P450 2C19 (Homo sapiens), sequence (P33261 whole entry, looked up): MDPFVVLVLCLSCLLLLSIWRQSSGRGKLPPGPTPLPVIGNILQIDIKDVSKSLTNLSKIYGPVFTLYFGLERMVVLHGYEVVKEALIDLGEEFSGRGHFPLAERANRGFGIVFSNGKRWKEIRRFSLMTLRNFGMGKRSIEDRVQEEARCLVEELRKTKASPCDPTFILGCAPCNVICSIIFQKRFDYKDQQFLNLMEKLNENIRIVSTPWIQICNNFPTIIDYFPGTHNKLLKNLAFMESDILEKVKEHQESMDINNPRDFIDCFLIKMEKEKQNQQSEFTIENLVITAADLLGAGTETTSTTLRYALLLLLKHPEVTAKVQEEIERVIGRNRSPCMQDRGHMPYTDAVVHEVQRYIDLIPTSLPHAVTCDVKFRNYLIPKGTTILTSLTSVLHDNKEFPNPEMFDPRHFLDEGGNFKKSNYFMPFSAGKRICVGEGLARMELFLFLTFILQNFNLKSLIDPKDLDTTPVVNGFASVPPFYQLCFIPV

Row | SMILES | activity, negative = inhibition | AC50
1 | CC(=O)OCC(=O)[C@@]1(O)CC[C@@H]2[C@H]3CCC4=CC(=O)CC[C@]4(C)[C@]3(F)[C@@H](O)C[C@@]21C | – | inactive
2 | CCOc1ccc(N2C(=O)/C(=C/c3cc(OC)c(OC)c(OC)c3)N(CC(=O)OC)C2=S)cc1 | – | 3.55 µM (active)
3 | Cc1snc(SCC(=O)N/N=C(\N)COc2cccc(C(F)(F)F)c2)c1C#N | – | 4.47 µM (active)
4 | CCOC(=O)c1[nH]c(C)c(C(=O)OCC(=O)N2c3ccccc3CC2C)c1C (stereo not given) | – | 11.2 µM (active)
5 | O=C(O)CN(CCN(CC(=O)O)CC(=O)O)CC(=O)O.[Cu] | -41.9% [at 11.4 µM] | –
6 | CN1C(=O)C[C@H](c2ccccc2)C1=O | – | inactive
7 | CC(=O)Nc1ccc(C2=NN(CC#N)C(=O)SC2)cc1 | – | inactive
8 | O=C(C1=C(O)C(=O)N(Cc2ccco2)C1c1ccccc1)c1cccs1 (stereo not given) | – | inactive
9 | Cc1ccc2c(c1)N[C@H](c1ccc(C(=O)O)cc1)c1cccn1-2 | -26.9% [at 11.4 µM] | –
10 | COc1cc2nc(N3CCN(C(=O)OCc4ccccc4)[C@H](C(=O)NC(C)(C)C)C3)nc(N)c2cc1OC | – | inactive
11 | Cc1cccc(NC(=O)C2CCN(S(=O)(=O)c3cccc4nsnc34)CC2)n1 | – | 10 µM (active)
12 | Cc1ccc(CSc2nnc(-c3ccncc3)n2CC2CCCO2)cc1 (stereo not given) | – | 4.47 µM (active)
13 | CCOc1ccc(N2CC(C(=O)NCc3cccc(C)c3)CC2=O)cc1 (stereo not given) | – | 7.94 µM (active)
14 | COC(=O)[C@](C)(N)Cc1ccc(O)cc1 | – | inactive
15 | O=C(Nc1ccccc1)c1cc(-c2ccccc2Cl)no1 | – | 2.82 µM (active)
16 | Cc1nc2cnc(N3CCN(C)CC3)nc2n(-c2ccccc2)c1=O | – | inactive
17 | O=C(CCc1nc(-c2ccccc2)c(-c2ccccc2)o1)OCc1ccc(Cl)cc1 | – | 6.31 µM (active)
18 | COc1ccc(COC(=O)N/N=C2/C[C@@H](O)[C@@H](O)[C@@H]3[C@H]4C(=O)N(c5ccc(F)cc5F)C(=O)[C@@H]4CC[C@@H]23)cc1 | -19.3% [at 11.4 µM] | –
19 | COc1cccc(Cn2c(=O)c(-c3cccs3)nc3cnc(N4CCNCC4)nc32)c1 | – | 31.6 µM (active)
20 | Cc1noc(C)c1-c1ccc2ncnc(NCCN3CCOCC3)c2c1 | – | inactive

Row | SMILES | activity, negative = inhibition | AC50
21 | O=C(Nc1ccc(Cl)cc1Cl)c1cccc(N2C(=O)C=CC2=O)c1 | – | 3.98 µM (active)
22 | Cc1noc(C)c1C(=O)N1CCC2(CC1)CN(c1ccccc1)C2 | – | inactive
23 | c1cc(CN2CCCCC2)cc(OCCCNc2nc3ccccc3s2)c1 | – | inactive
24 | O=C(CC(c1ccccc1)c1ccccc1)Nc1ccc2c(c1)OCCO2 | – | 2.82 µM (active)
25 | Cc1cc(C)cc(NC(=O)C/C(N)=N/O)c1 | – | inactive
26 | O=C1OCCC1Sc1nnnn1-c1ccccc1 (stereo not given) | – | 22.4 µM (active)
27 | N[C@@H](C(=O)O)c1ccc(C(=O)O)c(O)c1 | – | inactive
28 | COC(=O)/C(=C\C(=O)c1ccccc1)Nc1cccc(C(F)(F)F)c1 | – | 5.01 µM (active)
29 | CCn1c(N2CCN(C(=O)Nc3ccc(F)cc3)CC2)nc2ccccc21 | – | 31.6 µM (active)
30 | C=C[C@@]1(C)CC(=O)[C@@]2(O)[C@@]3(C)[C@@H](O)CCC(C)(C)[C@@H]3[C@H](OC(=O)CCN(C)C)[C@H](OC(C)=O)[C@@]2(C)O1 | – | 0.251 µM (active)
31 | COc1cc2cc3c4cc(OC)c(OC)cc4cc[n+]3c(C)c2cc1OC | 44.3% [at 25.6 µM] | –
32 | CCN(CC)C[C@@H](O)c1ccc2ccc3ccccc3c2c1 | -3.19% [at 11.4 µM] | –
33 | COc1ccccc1CNCCCCCCNCCCCCCCCNCCCCCCNCc1ccccc1OC | – | inactive
34 | Cc1ccc(CCNC(=O)C2CC(c3ccccc3[N+](=O)[O-])=NO2)cc1 (stereo not given) | – | 11.2 µM (active)
35 | COc1ccc2c(c1)C(=O)N(CCc1ccc(S(=O)(=O)NC(=O)NC3CCCCC3)cc1)C(=O)C2(C)C | – | inactive
36 | C#CCCCC(=O)Nc1ccccc1 | – | inactive
37 | O=C(N/N=C/c1ccc(O)cc1)c1csc2ccccc12 | – | 14.1 µM (active)
38 | CCCCCC1CCC(C(=O)NNC(=S)NCC)CC1 (stereo not given) | – | 17.8 µM (active)
39 | CC1=CC(=C2C(=O)c3ccccc3C2=O)C=C(C)O1 | – | 25.1 µM (active)
40 | COc1ccc2c(c1)OC1=C(C(=O)CCC1)C2C1=C(O)CCCC1=O (stereo not given) | – | 15.8 µM (active)

Row | SMILES | activity, negative = inhibition | AC50
41 | Cc1cc(SCC(=O)c2cccs2)nc2c(C)cccc12 | – | 3.16 µM (active)
42 | c1ccc2c(N3CCNCC3)nc(-c3ccc4c(c3)OCO4)nc2c1 | – | inactive
43 | Cc1ccc(S(=O)(=O)N[C@H](CO)C(=O)O)cc1 | -10.2% [at 11.4 µM] | –
44 | FC(F)(F)c1cccc(NC(=S)Nc2cccc(Cl)c2)c1 | – | 1.78 µM (active)
45 | COc1ccc(CNc2ncnc3ccc(-c4ccoc4)cc23)c(OC)c1 | – | 7.94 µM (active)
46 | COc1ccc2c(c1)C(=NN)c1cc(OC)ccc1-2 | – | 8.91 µM (active)
47 | CN(C)Cc1cc(O)c(O)c(CN(C)C)c1 | -24% [at 11.4 µM] | –
48 | Cc1cc(C(C)(C)C)c(O)c(C)c1CC1=NCCN1 | – | inactive
49 | N#Cc1c(SCC(N)=O)nsc1SCc1ccccc1Cl | – | 1.12 µM (active)
50 | Nc1cc(Cl)ccc1Oc1ccc(Cl)cc1 | – | 0.562 µM (active)
51 | COc1ccc(Cc2nnc(NC(=O)c3ccc(Cl)c([N+](=O)[O-])c3)s2)cc1 | – | inactive
52 | O=C(Nc1ccc(Cl)c(C(F)(F)F)c1)C1CCCN(S(=O)(=O)c2cnc[nH]2)C1 (stereo not given) | – | 0.562 µM (active)
53 | COc1ccc(CN(C(=O)Cc2cccs2)C(C(=O)NC2CCCC2)c2ccncc2)cc1 (stereo not given) | – | 1.78 µM (active)
54 | NC(=O)CN1CCOCCOCCOCCOCCOCC1 | – | inactive
55 | Cc1cnc(NC(=O)CSc2ccc(Cl)cc2)s1 | – | 2 µM (active)
56 | O=C(Nc1nnc(C2CC2)s1)c1cc(S(=O)(=O)N2CCN(c3ccccc3)CC2)ccc1Cl | – | 7.08 µM (active)
57 | CC(=O)N1CCC2(CCCN(C(=O)Nc3cccc(F)c3)C2)CC1 | – | inactive
58 | CCCC/C=C/C(NC(=O)Oc1cccc(C(F)(F)F)c1)c1ccccc1 (stereo not given) | – | 3.16 µM (active)
59 | COCCCN1C(=O)C(=O)/C(=C(/O)c2ccc(OC)cc2C)C1c1cccnc1 (stereo not given) | – | inactive
60 | O=C(NC12CC3CC(CC(C3)C1)C2)N1CCN(c2nc(-c3ccccc3)cs2)CC1 | – | 2.82 µM (active)
